Bioassay records from PubChem BioAssay.
ATXN viability = viability counter-screen for ATXN expression inhibitors; S2 cells (HEK-293 line with an ATXN2-luciferase reporter) viability, CellTiter-Fluor protease fluorescence, 24 h; Potency, µM (titrated, usually from 56.7 µM), actives largely listed as cytotoxic; hit rate 0.49% among 400,000; note: nearly all actives have a fitted effect of over 40% in size
A549 tox = counter-screen for Nrf2 inhibitors: cytotoxicity in A549 cells | Potency, µM (doses to about 46 µM), hits mostly inhibitors | hit rate 0.16% among 390,000 | AID 504648 | A549 ARE-Fluc cells, CellTiter-Fluor viability, 18-24 h
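A549 ARE-Fluc cells in 5% FBS OPTI-MEM, 5000 cells/well, rested 2 h then exposed to compounds in concentration-response for 18-24 h at 37 °C. Viability by CellTiter-Fluor fluorescence (Ex 405/Em 525) after 30 min; luciferase luminescence (BugLite, 15 min, RT) read afterwards.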
Nrf2 inh = Nrf2 pathway inhibition; A549 ARE-Fluc reporter, luciferase luminescence, 18-24 h; Potency, µM (doses to about 46 µM), usual class: inhibitors; hit rate 2.1% among 360,000; AID 504444; note: nearly all actives have a fitted effect of over 60% in size
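Concentration-response testing used A549 ARE_Fluc cells at 5000 cells/well. Following an 18-24 h compound incubation, viability was read by fluorescence (Ex 405/Em 525) and luciferase output by luminescence.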
HepG2 tox = HepG2 cytotoxicity, counter-screen for TGF-b inhibitors | AID 588856 | Potency, µM (titrated, usually from 46.1 µM), most hits filed as cytotoxic | hit rate 0.76% among 410,000 | HepG2 CAGA-GFP viability, ATP luminescence, 18 h
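HepG2 CAGA-GFP cells (1000/well, DMEM with 1% FBS) received compound, then TGF-beta at 500 pg/mL final, and were incubated 18 hours at 37 degrees C. Viability was read by CellTiter-Glo luminescence. Media-only wells were set as complete cell-killing and DMSO as no toxicity.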
TGFb SMAD3 inh = TGF-b pathway inhibition; HepG2 CAGA-GFP TGF-b/SMAD3 reporter, GFP fluorescence, 18 h; TGF-beta stimulated, 500 pg/mL final; Potency, µM (titrated, usually from 46.1 µM), most hits filed as inhibitors; hit rate 1.2% among 410,000; note: nearly all actives have a fitted effect of over 65% in size
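GFP signal (ex488/em500-530) from TGF-beta-stimulated HEPG2 CAGA-GFP cells, 500 pg/mL final, 18 h at 37 degrees C in DMEM plus 1% FBS, normalized to unstimulated and DMSO-stimulated controls.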
ATXN2 expr inh = reduces ATXN2 reporter expression in HEK-293 cells; Potency, µM (series often up to 57 µM), most hits filed as inhibitors; hit rate 0.72% among 360,000; HEK-293 ATXN2-luciferase reporter, luminescence, 24 h; AID 1745845; note: nearly all actives have a fitted effect of over 55% in size
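ATXN2-luciferase reporter cells (luciferase flanked by upstream and downstream ATXN2 gene portions) were treated 24 h at 37 °C with compounds at up to 57 uM. SteadyGlo luminescence gave expression; GF-AFC fluorescence gave viability.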
Hits are given with their value. Compounds with a hit are over-represented: about 3.8% of the library has one in this group of screens. Calls come from the whole dose curve; as a rule, active = well fitted curve in the direction sought with a large enough effect; inconclusive = small, poorly fitted or top-dose-only effect, or another doubt; inactive = no such curve, though single readings can be large; an effect the other way counts as inactive or inconclusive.

`O=C(CSC1=Nc2ccccc2C2=NC(CCC(=O)NC3CCCCC3)C(=O)N12)Nc1cccc(C(F)(F)F)c1` (stereo unspecified) gave ATXN viability inactive, A549 tox inconclusive, Nrf2 inh 12µM, HepG2 tox inactive, TGFb SMAD3 inh inactive and ATXN2 expr inh inactive.
CCOC(=O)Cc1[nH]nc2c1C(C1C=CCCC1)C(C#N)=C(N)O2 (stereo unspecified) was read as ATXN viability inactive, A549 tox inactive, HepG2 tox 20µM, TGFb SMAD3 inh inconclusive and ATXN2 expr inh inactive.
For COCCn1c(SCC(=O)c2ccccc2)nc2cc(C(=O)NC3CCCC3)ccc2c1=O the results were ATXN viability inactive, A549 tox inactive, Nrf2 inh inconclusive, HepG2 tox inactive, TGFb SMAD3 inh inactive and ATXN2 expr inh inactive.
Fc1cccc(CN2CCc3nc(Nc4ccc5c(c4)OCCO5)ncc3C2)c1F was read as ATXN viability inconclusive, A549 tox inactive, HepG2 tox inactive, TGFb SMAD3 inh inconclusive and ATXN2 expr inh inconclusive.
`COc1ccc(N(CC(=O)NCCc2ccc(C)cc2)S(=O)(=O)c2c(C)noc2C)cc1` gave ATXN viability inactive, A549 tox inactive, Nrf2 inh 23.1µM, HepG2 tox inactive and TGFb SMAD3 inh inactive.
Screening CCCCN(C)C(=O)c1oc2ccc(S(=O)(=O)N3CCCCCC3)cc2c1C returned ATXN viability inactive, A549 tox inactive, Nrf2 inh 16.4µM, HepG2 tox inactive, TGFb SMAD3 inh inconclusive and ATXN2 expr inh inconclusive.
`O=C(NCc1cccnc1)/C(=C\c1ccc(-c2cccc(Cl)c2)o1)S(=O)(=O)c1ccccc1` gave A549 tox 21µM, Nrf2 inh 21µM, HepG2 tox inactive, TGFb SMAD3 inh 16µM and ATXN2 expr inh 25µM.
`Cc1ccc(CNC(=O)c2ccccc2NS(C)(=O)=O)cc1` gave ATXN viability inactive, A549 tox inactive, HepG2 tox inactive, TGFb SMAD3 inh inactive and ATXN2 expr inh inactive.
Screening O=C1COc2ccc(-c3csc(=Nc4ccc(OC(F)F)cc4)n3CC3CCCO3)cc2N1 (stereo unspecified) returned ATXN viability inactive, A549 tox inconclusive, Nrf2 inh inconclusive, HepG2 tox inactive, TGFb SMAD3 inh inactive and ATXN2 expr inh inactive.
`O=C(Nc1ccc([N+](=O)[O-])cc1Cl)c1ccccc1O` gave A549 tox inconclusive, Nrf2 inh 23.1µM, HepG2 tox inactive and TGFb SMAD3 inh inconclusive.
Screening COc1ccc(-n2c(-c3ccc(Cl)cc3)cc3c2CC(C)(C)CC3=O)c(OC)c1 returned ATXN viability inconclusive, A549 tox inactive, Nrf2 inh inconclusive, HepG2 tox inactive, TGFb SMAD3 inh 18µM and ATXN2 expr inh inconclusive.
For CCOc1ccc(C(NC(C)=O)c2cc(Cl)c3cccnc3c2O)cc1 (stereo unspecified) the results were HepG2 tox inactive and TGFb SMAD3 inh 3.16µM.
Screening COc1ccc(C(=O)COC(=O)CNS(=O)(=O)c2ccc(C)cc2)cc1 returned ATXN viability inactive, A549 tox inactive, Nrf2 inh inactive, HepG2 tox inactive, TGFb SMAD3 inh inactive and ATXN2 expr inh inactive.
For O=C(NCCCCCCCN1CCCCCCC1)C(C1CCCCC1)C1CCCCC1 the results were A549 tox inconclusive, Nrf2 inh inactive, HepG2 tox inactive, TGFb SMAD3 inh 18µM and ATXN2 expr inh inconclusive.
Cc1ccc(NC(=O)c2cnn(-c3ccccc3)c2NC(=O)c2ccco2)cc1C was read as ATXN viability inactive, A549 tox inactive, Nrf2 inh inactive, HepG2 tox 13µM, TGFb SMAD3 inh inactive and ATXN2 expr inh inactive.
For O=C(Nc1nc(-c2ccccc2)cs1)c1ccccc1NS(=O)(=O)c1ccc(F)cc1 the results were ATXN viability inactive, A549 tox inconclusive, Nrf2 inh 6.5µM, HepG2 tox inactive, TGFb SMAD3 inh inconclusive and ATXN2 expr inh inconclusive.
`CC1(C)CC2C1CCC1(O)CC2(C)CCC1N(O)c1ccc(C(=O)NCCO)cn1` (stereo unspecified) gave ATXN viability inconclusive, A549 tox inactive, Nrf2 inh inconclusive, HepG2 tox inactive, TGFb SMAD3 inh inactive and ATXN2 expr inh 28.2µM.
Cc1cc(C)nc(S[C@@H]2C[C@@H](C(=O)N3CCCN(C)CC3)N(Cc3cc(F)ccc3F)C2)n1 was read as ATXN viability inactive.
For CC(=O)Nc1cccc(NC(=O)CSc2ncc(-c3ccc(Cl)cc3)n2Cc2ccco2)c1 the results were ATXN viability inconclusive, A549 tox inactive, Nrf2 inh 18.4µM, HepG2 tox inactive, TGFb SMAD3 inh inactive and ATXN2 expr inh inconclusive.
Screening Cc1ccc(N/N=C(/Sc2nnnn2-c2ccccc2)C(=O)c2ccccc2)cc1 returned ATXN viability inactive, A549 tox inactive, Nrf2 inh inactive, HepG2 tox inactive, TGFb SMAD3 inh inconclusive and ATXN2 expr inh inactive.
For C/C(=N\Nc1ccc2nncn2n1)c1ccco1 the results were ATXN viability inactive, A549 tox inactive, Nrf2 inh inactive, HepG2 tox inactive, TGFb SMAD3 inh inactive and ATXN2 expr inh inactive.
For Cc1cccc2c1-c1sc(C(=O)NCCc3ccc(Cl)cc3)cc1CO2 the results were ATXN viability inactive, A549 tox inactive, Nrf2 inh 23µM, HepG2 tox inactive, TGFb SMAD3 inh inactive and ATXN2 expr inh inconclusive.
O=C(Nn1c(-c2ccc(F)cc2)nc2ccccc2c1=O)C1CCCCC1 was read as ATXN viability inactive, A549 tox inactive, Nrf2 inh inactive, HepG2 tox inactive, TGFb SMAD3 inh inactive and ATXN2 expr inh inactive.
`CC1CCN(C(=O)Cn2cc(SCc3ccccc3)c3ccccc32)CC1` gave A549 tox inactive, Nrf2 inh inactive, HepG2 tox inactive and TGFb SMAD3 inh inactive.
Screening CC(=O)c1cccc(NC(=O)CSc2n[nH]c(-c3ccncc3)n2)c1 returned ATXN viability inactive, A549 tox inactive, Nrf2 inh inactive, HepG2 tox inactive, TGFb SMAD3 inh inactive and ATXN2 expr inh inactive.
`CSc1ccc(CCNC(=O)c2ccc(-n3c(C)cc4c3CCCC4)cc2)cc1` gave A549 tox inactive, Nrf2 inh inactive, HepG2 tox inactive and TGFb SMAD3 inh inconclusive.
Screening COc1ccc(-c2oc(NC(=O)CSc3ncn[nH]3)c(C#N)c2-c2ccc(OC)cc2)cc1 returned ATXN viability inactive, A549 tox inactive, HepG2 tox inactive, TGFb SMAD3 inh inconclusive and ATXN2 expr inh inactive.
Cc1cc(N2CCN(C)CC2)nc2ccc(NC(=S)NCCN3CCc4ccccc4C3)cc12 was read as A549 tox inactive, Nrf2 inh inactive, HepG2 tox inactive and TGFb SMAD3 inh inconclusive.
